Residue numbers refer to the chain shown, from its start.

The first experiment concerns the target T1, SALL4 ZFC4 WT (HT-SELEX) (Mus musculus, UniProt Q8BX22 870-940).
T1 sequence: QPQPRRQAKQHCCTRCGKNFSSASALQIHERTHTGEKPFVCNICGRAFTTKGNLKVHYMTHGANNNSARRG
Put plainly: HT-SELEX; high values mean tight binding. As to conditions: protein: recombinant; vector His6-GST; dsDNA, one strand shown. In a few lines: (§1)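 Purified recombinant mouse SALL4 zinc finger cluster 4 (residues 870–940, 1 µg) and library DNA (1.5 µg first cycle, 200 ng later) were incubated for 10 min at room temperature in 100 µl of 10 mM Tris–HCl pH 7.5, 50 mM NaCl, poly(dI-dC) and DTT. After Ni2+ bead capture and up to 6 triplicate cycles of selection, DNA was MiSeq-sequenced and scanned for 6-mers. Binding signal is the fold change in each canonical k-mer's read fraction relative to the initial random library.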
For the sequence ATGAAG, the binding signal amounted to 1.56 ± 0.0293 fold-change vs cycle 0.

Take TCCTCA: the binding signal was 0.899 ± 0.0263 fold-change vs cycle 0.

For TGTACA, the binding signal stood at 1.21 ± 0.0321 fold-change vs cycle 0.

For the sequence CACTAC, the binding signal is 0.801 ± 0.0178 fold-change vs cycle 0.

Consider AATTCA, for which the binding signal amounted to 2.33 ± 0.187 fold-change vs cycle 0.

Turning to TAACAA, the binding signal was 2.11 ± 0.116 fold-change vs cycle 0.

Turning to AGGGTC, the binding signal was 0.434 ± 0.029 fold-change vs cycle 0.

Turning to AGTGAC, the binding signal turned out to be 0.776 ± 0.012 fold-change vs cycle 0.

AAACTA: the binding signal stood at 1.88 ± 0.106 fold-change vs cycle 0.

With GTATTA, the binding signal was 2.23 ± 0.186 fold-change vs cycle 0.

For GCAGGA, the binding signal came out at 0.338 ± 0.0276 fold-change vs cycle 0.

On to ATTAGC, for which the binding signal amounted to 1.14 ± 0.0454 fold-change vs cycle 0.

Regarding AATCCC, the binding signal is 0.882 ± 0.0212 fold-change vs cycle 0.

Take ACAAGT: the binding signal came out at 1.24 ± 0.0226 fold-change vs cycle 0.

In the case of ATGGGA, the binding signal was 0.904 ± 0.0547 fold-change vs cycle 0.

Take CAAGGC: the binding signal amounted to 0.301 ± 0.0203 fold-change vs cycle 0.

As to GAACTC, the binding signal turned out to be 0.875 ± 0.0352 fold-change vs cycle 0.

For the sequence AGCAGA, the binding signal came out at 0.694 ± 0.0089 fold-change vs cycle 0.

For the sequence AGAACT, the binding signal stood at 1.36 ± 0.0489 fold-change vs cycle 0.

As to ATTAAC, the binding signal worked out at 2.04 ± 0.0632 fold-change vs cycle 0.

For the sequence CATATC, the binding signal came to 1.68 ± 0.148 fold-change vs cycle 0.

Regarding TAACTA, the binding signal was 2.23 ± 0.0839 fold-change vs cycle 0.

Consider GGTGGA, for which the binding signal was found to be 0.462 ± 0.0279 fold-change vs cycle 0.

On to GTAGTA, for which the binding signal came to 1.29 ± 0.036 fold-change vs cycle 0.

As to TCTGAA, the binding signal stood at 1.3 ± 0.0929 fold-change vs cycle 0.

Regarding CCATCC, the binding signal came out at 0.48 ± 0.0325 fold-change vs cycle 0.

For CAAAGG, the binding signal was 0.765 ± 0.046 fold-change vs cycle 0.

With GAATTA, the binding signal stood at 2.39 ± 0.113 fold-change vs cycle 0.

On to CATAAA, for which the binding signal was determined as 2.36 ± 0.2 fold-change vs cycle 0.

As to AATAAC, the binding signal stood at 2.58 ± 0.181 fold-change vs cycle 0.

In the case of CCTTCC, the binding signal came to 0.487 ± 0.0167 fold-change vs cycle 0.

CTACAG: the binding signal came out at 0.79 ± 0.0207 fold-change vs cycle 0.

For AATCTA, the binding signal was 2.03 ± 0.138 fold-change vs cycle 0.

As to AACGGT, the binding signal was 0.689 ± 0.0523 fold-change vs cycle 0.

Consider GGCTAA, for which the binding signal is 0.523 ± 0.0366 fold-change vs cycle 0.

Take CATGAC: the binding signal came out at 0.822 ± 0.0546 fold-change vs cycle 0.

As to ACCATG, the binding signal worked out at 0.8385 ± 0.0023 fold-change vs cycle 0.

For the sequence ATATAT, the binding signal is 5.74 ± 0.718 fold-change vs cycle 0.

As for CGCAAA, the binding signal came out at 0.335 ± 0.00942 fold-change vs cycle 0.

Take CGTTGA: the binding signal was found to be 0.664 ± 0.053 fold-change vs cycle 0.

The target of a further experiment is T2, SALL4 ZFC4 R900W (HT-SELEX) (Mus musculus, UniProt Q8BX22 870-940, R900W).
T2 sequence: T1 sequence with R31W
Description: HT-SELEX; high values mean tight binding. Conditions: protein: recombinant; vector His6-GST; dsDNA, one strand shown. In outline:
as §1
Regarding ATGAAG, the binding signal amounted to 1.68 ± 0.108 fold-change vs cycle 0.

With TCCTCA, the binding signal came out at 1.04 ± 0.0214 fold-change vs cycle 0.

As to TGTACA, the binding signal is 1.32 ± 0.00394 fold-change vs cycle 0.

As to CACTAC, the binding signal amounted to 0.9075 ± 0.0089 fold-change vs cycle 0.

Consider AATTCA, for which the binding signal was found to be 1.93 ± 0.125 fold-change vs cycle 0.

For the sequence TAACAA, the binding signal was 2.02 ± 0.138 fold-change vs cycle 0.

Regarding AGGGTC, the binding signal is 0.524 ± 0.0447 fold-change vs cycle 0.

As to AGTGAC, the binding signal turned out to be 0.91 ± 0.0317 fold-change vs cycle 0.

AAACTA: the binding signal amounted to 1.85 ± 0.13 fold-change vs cycle 0.

With GTATTA, the binding signal amounted to 1.98 ± 0.125 fold-change vs cycle 0.

In the case of GCAGGA, the binding signal is 0.413 ± 0.0223 fold-change vs cycle 0.

In the case of ATTAGC, the binding signal is 1.18 ± 0.016 fold-change vs cycle 0.

With AATCCC, the binding signal came to 0.932 ± 0.0228 fold-change vs cycle 0.

Consider ACAAGT, for which the binding signal was 1.4 ± 0.0269 fold-change vs cycle 0.

Consider ATGGGA, for which the binding signal is 0.99 ± 0.053 fold-change vs cycle 0.

Consider CAAGGC, for which the binding signal was found to be 0.371 ± 0.0118 fold-change vs cycle 0.

Consider GAACTC, for which the binding signal was determined as 1.03 ± 0.0309 fold-change vs cycle 0.

Take AGCAGA: the binding signal amounted to 0.815 ± 0.0131 fold-change vs cycle 0.

For the sequence AGAACT, the binding signal was 1.545 ± 0.00829 fold-change vs cycle 0.

ATTAAC: the binding signal was 2.1 ± 0.104 fold-change vs cycle 0.

For the sequence CATATC, the binding signal worked out at 1.44 ± 0.0706 fold-change vs cycle 0.

On to TAACTA, for which the binding signal worked out at 2.06 ± 0.126 fold-change vs cycle 0.

As to GGTGGA, the binding signal worked out at 0.536 ± 0.0251 fold-change vs cycle 0.

GTAGTA: the binding signal came to 1.41 ± 0.0747 fold-change vs cycle 0.

TCTGAA: the binding signal worked out at 1.43 ± 0.078 fold-change vs cycle 0.

Take CCATCC: the binding signal was 0.541 ± 0.0313 fold-change vs cycle 0.

Take CAAAGG: the binding signal was 0.898 ± 0.0341 fold-change vs cycle 0.

For the sequence GAATTA, the binding signal amounted to 1.95 ± 0.0992 fold-change vs cycle 0.

For the sequence CATAAA, the binding signal is 1.79 ± 0.0666 fold-change vs cycle 0.

On to AATAAC, for which the binding signal came to 2.03 ± 0.114 fold-change vs cycle 0.

Take CCTTCC: the binding signal was 0.593 ± 0.0214 fold-change vs cycle 0.

As to CTACAG, the binding signal amounted to 0.894 ± 0.0405 fold-change vs cycle 0.

Take AATCTA: the binding signal amounted to 2 ± 0.0814 fold-change vs cycle 0.

In the case of AACGGT, the binding signal was 0.7682 ± 0.0076 fold-change vs cycle 0.

Consider GGCTAA, for which the binding signal is 0.619 ± 0.0212 fold-change vs cycle 0.

With CATGAC, the binding signal is 0.938 ± 0.0407 fold-change vs cycle 0.

As for ACCATG, the binding signal worked out at 0.925 ± 0.0262 fold-change vs cycle 0.

As to ATATAT, the binding signal was found to be 2.51 ± 0.217 fold-change vs cycle 0.

For CGCAAA, the binding signal is 0.376 ± 0.0263 fold-change vs cycle 0.

Turning to CGTTGA, the binding signal was 0.763 ± 0.00493 fold-change vs cycle 0.

In the next experiment the target is T3, SALL4 ZFC4 G921D (HT-SELEX) (Mus musculus, UniProt Q8BX22 870-940, G921D).
T3 sequence: T1 sequence with G52D
Description: HT-SELEX; high values mean tight binding. As to conditions: protein: recombinant; vector His6-GST; dsDNA, one strand shown. In outline: as §1
For ATGAAG, the binding signal is 1.51 ± 0.124 fold-change vs cycle 0.

Regarding TCCTCA, the binding signal is 1.06 ± 0.0234 fold-change vs cycle 0.

TGTACA: the binding signal was found to be 1.26 ± 0.0338 fold-change vs cycle 0.

Take CACTAC: the binding signal is 0.938 ± 0.0237 fold-change vs cycle 0.

On to AATTCA, for which the binding signal turned out to be 1.77 ± 0.161 fold-change vs cycle 0.

In the case of TAACAA, the binding signal was found to be 1.81 ± 0.153 fold-change vs cycle 0.

Regarding AGGGTC, the binding signal is 0.649 ± 0.0851 fold-change vs cycle 0.

Turning to AGTGAC, the binding signal is 0.973 ± 0.0424 fold-change vs cycle 0.

Take AAACTA: the binding signal worked out at 1.68 ± 0.169 fold-change vs cycle 0.

For GTATTA, the binding signal came to 1.76 ± 0.141 fold-change vs cycle 0.

On to GCAGGA, for which the binding signal amounted to 0.489 ± 0.0596 fold-change vs cycle 0.

Turning to ATTAGC, the binding signal came out at 1.2 ± 0.034 fold-change vs cycle 0.

On to AATCCC, for which the binding signal turned out to be 0.963 ± 0.0176 fold-change vs cycle 0.

For ACAAGT, the binding signal worked out at 1.35 ± 0.0304 fold-change vs cycle 0.

With ATGGGA, the binding signal was determined as 0.966 ± 0.0349 fold-change vs cycle 0.

On to CAAGGC, for which the binding signal is 0.492 ± 0.0622 fold-change vs cycle 0.

GAACTC: the binding signal stood at 1.04 ± 0.0772 fold-change vs cycle 0.

For the sequence AGCAGA, the binding signal was found to be 0.857 ± 0.0135 fold-change vs cycle 0.

Consider AGAACT, for which the binding signal is 1.43 ± 0.129 fold-change vs cycle 0.

Consider ATTAAC, for which the binding signal was 1.83 ± 0.178 fold-change vs cycle 0.

As for CATATC, the binding signal worked out at 1.39 ± 0.0818 fold-change vs cycle 0.

Consider TAACTA, for which the binding signal stood at 1.82 ± 0.187 fold-change vs cycle 0.

Turning to GGTGGA, the binding signal came to 0.619 ± 0.0493 fold-change vs cycle 0.

For GTAGTA, the binding signal came to 1.33 ± 0.0906 fold-change vs cycle 0.

TCTGAA: the binding signal was determined as 1.37 ± 0.111 fold-change vs cycle 0.

With CCATCC, the binding signal came to 0.633 ± 0.0281 fold-change vs cycle 0.

Consider CAAAGG, for which the binding signal is 0.935 ± 0.0222 fold-change vs cycle 0.

On to GAATTA, for which the binding signal turned out to be 1.75 ± 0.12 fold-change vs cycle 0.

In the case of CATAAA, the binding signal turned out to be 1.6 ± 0.121 fold-change vs cycle 0.

For AATAAC, the binding signal was found to be 1.79 ± 0.168 fold-change vs cycle 0.

CCTTCC: the binding signal came out at 0.661 ± 0.0352 fold-change vs cycle 0.

In the case of CTACAG, the binding signal stood at 0.94 ± 0.015 fold-change vs cycle 0.

With AATCTA, the binding signal came out at 1.8 ± 0.18 fold-change vs cycle 0.

In the case of AACGGT, the binding signal was 0.832 ± 0.0229 fold-change vs cycle 0.

With GGCTAA, the binding signal turned out to be 0.728 ± 0.0327 fold-change vs cycle 0.

For the sequence CATGAC, the binding signal stood at 1 ± 0.0669 fold-change vs cycle 0.

Regarding ACCATG, the binding signal amounted to 0.997 ± 0.0244 fold-change vs cycle 0.

In the case of ATATAT, the binding signal turned out to be 2.2 ± 0.291 fold-change vs cycle 0.

Turning to CGCAAA, the binding signal worked out at 0.498 ± 0.0731 fold-change vs cycle 0.

Take CGTTGA: the binding signal was 0.839 ± 0.0136 fold-change vs cycle 0.

Values taken from publication PMC9838217, “Structure of SALL4 zinc finger domain reveals link between AT-rich DNA binding and Okihiro syndrome”.
